Compound activity from PubChem BioAssay.
Only some compounds are listed: those with a hit (about 2% of all), similar ones and a draw of the others.
MsrA inh = inhibits bovine methionine sulfoxide reductase A; purified bovine MsrA, absorbance read-out; inhibition, % at 15.5 µM; hit rate 0.75% among 360,000;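 also: 0% = vehicle wells with enzyme and 100% = reference inhibitor wells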
bovine MsrA act = activators of bovine methionine sulfoxide reductase A | purified bovine MsrA, absorbance read-out | activation, % at 10.6 µM | hit rate 0.3% among 360,000; in the data active = activation above about 7.5%;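 also: 0% = vehicle and 100% = reference activator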
PKA-R1A activ = activators of PKA-R1A complex; P00514+P68181; PKA-R1A dissociation, Cy5-IP20 fluorescence polarization; scaled: DMSO 0%, 113 µM cGMP 100%; activation, % at 11.4 µM; hit rate 0.083% among 340,000;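 active = percent activation above the mean of all tested compounds plus 3 SD, cut at about 19% in these data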;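 also: higher means more PKAc released from R1A so a rise in polarization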
PKA-R2B activ = activates the human PKA-R2B holoenzyme complex. hit rate 0.079% among 340,000. PKA-R2B holoenzyme dissociation, Cy5-IP20 fluorescence polarization; R2B truncated from residue 108, S112A mutant; 0% DMSO only, 100% 113 µM cGMP. P22694+P31323. activation, % at 11.4 µM;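 active = activation above a cutoff set at the mean over all compounds plus 3 SD, cut at about 18% in these data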;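 also: higher means more holoenzyme dissociation and a rise in polarization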
Target sequence (P31323 whole entry, looked up, other chains not shown, the tested form may be a part): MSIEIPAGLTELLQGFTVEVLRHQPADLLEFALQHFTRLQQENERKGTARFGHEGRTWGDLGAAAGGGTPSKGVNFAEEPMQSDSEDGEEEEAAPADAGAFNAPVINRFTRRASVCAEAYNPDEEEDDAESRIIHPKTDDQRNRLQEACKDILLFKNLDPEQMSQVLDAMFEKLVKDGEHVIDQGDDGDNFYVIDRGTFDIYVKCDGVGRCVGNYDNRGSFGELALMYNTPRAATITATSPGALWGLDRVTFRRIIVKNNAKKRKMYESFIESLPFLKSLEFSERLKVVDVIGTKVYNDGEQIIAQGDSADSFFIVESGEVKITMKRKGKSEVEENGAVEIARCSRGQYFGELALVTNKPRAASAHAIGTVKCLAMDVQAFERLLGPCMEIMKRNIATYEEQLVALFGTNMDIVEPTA
SUMO Mot1 rescue = inhibitors of SUMOylation pathway: yeast Mot1-301 growth rescue | S. cerevisiae Mot1-301 growth rescue, ATP luminescence, 38.5C; percent above DMSO median, 100 means doubled | AID 2716 | growth rescue, % at 18.8 µM | hit rate 1% among 320,000;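 active = every valid replicate shows activation above 250% relative to neutral control wells; inactive = the rest, any valid replicate at or below 250%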;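 also: OY570 slx delta 5 strain wells were the positive control but not used for scaling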
MsrA inh confirm = bovine MsrA inhibition, confirmed. shares compounds with MsrA inh. purified bovine MsrA, absorbance read-out. inhibition, % at 15.5 µM. hit rate 41% among 2,300. AID 651822;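 also: coupled to thioredoxin reductase with NADPH and selenocystamine and DMSO as substrate; 0% = vehicle only and 100% = full effect of reference inhibitor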
* hit, by the source's call; . = not tested or not shown. Rule as the data show it, unless noted: active = inhibition above about 4.5%; inactive = the rest.

SMILES	MsrA inh	bovine MsrA act	PKA-R1A activ	PKA-R2B activ	SUMO Mot1 rescue	MsrA inh confirm
Cc1ccc(/C=N/Nc2ncnc3nc[nH]c23)cc1	3	-7	-6	-5	3	.
COc1ccc(-c2cc(=O)oc3c(C)c(O)ccc23)cc1	12*	-4	4	10	-7	3
O=C1CCC/C1=C/Nc1ccc(Cl)cc1	6.0*	-3	1	4	6	5
COc1ccc(OC(=O)c2cccnc2)cc1	0	-3	4	13	4	.
O=C(N/N=C/C(Cl)=C/c1ccccc1)c1ccncc1	4.9*	-4	.	.	0	4
CCOC(=O)C(/C=C(\C#N)C(=O)OCC)=C(/N)N1CCN(c2ccccc2)CC1	6.8*	-3	8	0	347	5.3*
N#Cc1cn(-c2ccccc2)nc1-c1ccco1	5.2*	-6	-10	6	-1	4
O=C1NCCN1C(=O)c1cccc(Cl)c1	12*	0	-12	5	-6	9.9*
CC(/C=C/c1cccc([N+](=O)[O-])c1)=N\NC(=O)c1ccncc1	2	-6	-12	-16	-36	.
CCN1C(C(=O)Nc2cc(C)on2)=C(O)c2ccccc2S1(=O)=O	5.1*	-5	-3	-5	-5	2
CCCNC(=O)c1cc(C2CCCCN2C(=O)c2cc(C(C)(C)C)nn2C)on1 (stereo not given)	-1	-3	.	.	.	.
CC(C)c1ccc(NC(=O)CSc2nnc(-c3ccccn3)n2C)cc1	0	0	0	-5	-6	.
CN1c2ccsc2C(O)=C(C(=S)Nc2ccc(F)c(Cl)c2)S1(=O)=O	6.5*	-13	-2	6	.	5.1*
NCC(=O)Nc1ccc(Cl)cc1C(=O)c1ccc[nH]1	5.0*	-12	4	1	.	1
CCN=C1NC(c2cccc(Cl)c2)C(C(=O)OC)=C(C)N1Cc1ccccc1C(F)(F)F (stereo not given)	0	.	.	.	.	.
COc1cc2c(cc1OC)-c1cc(Nc3ccccc3)nc(=O)n1CC2	5.1*	-3	1	-3	-3	3
Cn1c(=O)c2c(ncn2CC(=O)N/N=C/c2ccco2)n(C)c1=O	1	-7	-2	2	-13	.
O=C(COC(=O)C1(c2ccc(F)cc2)CCCC1)Nc1ncc(C(F)(F)F)cc1Cl	0	3	4	-8	13	.
O=C(O)c1ccc2c(=O)n3c(nc2c1)/C(=C/c1cccc(O)c1)CC3	5.0*	-7	5	-10	16	4
COc1ccc(OC)c2[nH]c(=O)c(CCNC(=O)c3ccc(S(=O)(=O)N4CCCC4)cc3)cc12	0	-11	-7	1	19	.
C=CCNc1nc(N)c([N+](=O)[O-])c(NCCO)n1	5.0*	-5	-7	-7	66	4.8*
CCN(c1ccccc1)c1nc2nonc2nc1NCCO	13*	-4	-2	7	7	9.4*
C/C(=N\Nc1cccc(C(=O)O)c1)c1cc2ccccc2o1	5.5*	-6	-4	-1	-2	3
COc1cc(/C=N\NC(=O)c2sc(N)nc2C)cc(OC)c1OC	7.0*	-7	-3	-7	2	5.2*
CCCCN1C(=O)C(CC(=O)NCc2cccc3ccccc23)CC(C(=O)N2CCOCC2)=C1C (stereo not given)	1	-6	-15	-2	.	.
SMILES	MsrA inh	bovine MsrA act	PKA-R1A activ	PKA-R2B activ	SUMO Mot1 rescue	MsrA inh confirm
CC[n+]1c(/C=C/N(C)c2ccccc2)oc2ccc(F)cc21	3	-7	1	-3	-12	.
Cc1ccccc1C(=O)N[C@@H](Cc1cccnc1)C(=O)N1CCC[C@H]1C(=O)NCCc1ccccc1Cl	1	.	.	.	.	.
COC(=O)COc1ccc2oc(=O)cc(-c3cc4ccccc4o3)c2c1	15*	-3	3	6	-9	24*
CC(=O)N1CCN(CCN2C(C)=CC(=C(C#N)C#N)C=C2C)CC1	3	-11	-1	6	18	.
COc1cccc(C(O)c2nccn2Cc2ccccc2)c1OC (stereo not given)	12*	-2	9	-3	-24	4
CN1/C(=C/C(=O)C2CC2)C(C)(C)c2ccccc21	5.8*	-2	4	13	-4	5.1*
N#C/C(=C\Nc1ccc2c(c1)OCCO2)c1nc(-c2ccccc2)cs1	0	-8	0	-15	5	.
